Among the data in patent US20040171041, “Preparation and use of single-stranded transcription substrates for synthesis of transcription products corresponding to target sequences” (published 2004) are binding signal values, retold here.

This assay concerns the target T1, mini-vRNAP (N4 virion RNA polymerase transcriptionally active domain, His-tagged) (Bacteriophage N4, UniProt Q859P9 SEQ:38-1143).
T1 sequence: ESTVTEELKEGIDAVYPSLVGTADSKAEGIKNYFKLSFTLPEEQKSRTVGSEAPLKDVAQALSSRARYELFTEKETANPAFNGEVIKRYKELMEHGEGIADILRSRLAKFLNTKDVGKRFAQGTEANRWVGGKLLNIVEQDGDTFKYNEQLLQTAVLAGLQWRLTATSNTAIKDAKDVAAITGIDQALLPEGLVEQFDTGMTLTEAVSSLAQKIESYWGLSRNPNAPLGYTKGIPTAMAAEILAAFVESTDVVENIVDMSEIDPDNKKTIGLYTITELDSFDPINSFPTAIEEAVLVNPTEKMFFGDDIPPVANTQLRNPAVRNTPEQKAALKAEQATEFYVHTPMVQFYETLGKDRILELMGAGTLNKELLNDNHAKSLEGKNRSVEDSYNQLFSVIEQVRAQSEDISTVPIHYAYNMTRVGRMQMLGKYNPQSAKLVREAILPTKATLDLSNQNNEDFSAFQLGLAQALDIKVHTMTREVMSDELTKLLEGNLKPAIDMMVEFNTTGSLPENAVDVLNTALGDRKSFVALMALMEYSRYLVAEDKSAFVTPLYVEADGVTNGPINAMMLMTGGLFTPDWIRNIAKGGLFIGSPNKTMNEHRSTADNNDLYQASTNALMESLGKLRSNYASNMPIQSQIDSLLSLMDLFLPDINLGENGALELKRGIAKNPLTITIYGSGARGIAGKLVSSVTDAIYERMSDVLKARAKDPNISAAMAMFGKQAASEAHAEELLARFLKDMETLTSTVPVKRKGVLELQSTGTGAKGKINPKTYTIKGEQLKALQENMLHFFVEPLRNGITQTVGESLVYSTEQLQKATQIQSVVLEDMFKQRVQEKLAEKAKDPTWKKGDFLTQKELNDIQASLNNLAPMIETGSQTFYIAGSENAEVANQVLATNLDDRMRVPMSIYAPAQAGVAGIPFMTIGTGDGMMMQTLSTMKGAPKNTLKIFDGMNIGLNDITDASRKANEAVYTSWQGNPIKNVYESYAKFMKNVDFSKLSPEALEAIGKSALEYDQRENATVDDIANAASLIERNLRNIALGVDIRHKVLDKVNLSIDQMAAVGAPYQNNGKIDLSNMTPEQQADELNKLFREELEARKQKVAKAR
The assay can be described thus: filter; further one order of magnitude reduction versus -2 pairing. Conditions: tags: N-terminal His6 (pBAD B leader); hairpin, extended stem; ssDNA; [NONE]. The text has this: To study the sequence determinants of promoter binding, 20 base-long promoter oligonucleotides, containing the wild-type vRNAP promoter P2 sequence and substituted at every position with a single 5-Iodo-dU, were used. Whenever substitutions were made in the stem, the corresponding pairing base was changed to A. These oligonucleotides were ³²P end-labeled and used to determine the enzyme's affinity for promoter DNAs by a filter binding assay and the ability to crosslink to mini-vRNAP upon UV irradiation at 320 nm.
The effect of changes in the stem length of the hairpin on the ability of mini-vRNAP to bind P2 promoter DNA was analyzed. […] The stem can be shortened by two base pairs without change in the binding affinity. […] No binding is observed if one more nucleotide is removed and the loop cannot form.
For the sequence TCCAAAAGAAGCGGAGCTTCTTTTG, the binding signal was around 1000 fold lower affinity.
